This is one part of a sample in which hits are shown more often than they occur.
STK33 inh: inhibitors of human STK33 kinase | Q9BYT3 | ADP-Glo luminescence, MBP substrate | inhibition, % at 12.5 µM | 0.44% of 27,000 active | AID 2322; in the data active = inhibition above about 20%
Target sequence (Q9BYT3 whole entry, looked up): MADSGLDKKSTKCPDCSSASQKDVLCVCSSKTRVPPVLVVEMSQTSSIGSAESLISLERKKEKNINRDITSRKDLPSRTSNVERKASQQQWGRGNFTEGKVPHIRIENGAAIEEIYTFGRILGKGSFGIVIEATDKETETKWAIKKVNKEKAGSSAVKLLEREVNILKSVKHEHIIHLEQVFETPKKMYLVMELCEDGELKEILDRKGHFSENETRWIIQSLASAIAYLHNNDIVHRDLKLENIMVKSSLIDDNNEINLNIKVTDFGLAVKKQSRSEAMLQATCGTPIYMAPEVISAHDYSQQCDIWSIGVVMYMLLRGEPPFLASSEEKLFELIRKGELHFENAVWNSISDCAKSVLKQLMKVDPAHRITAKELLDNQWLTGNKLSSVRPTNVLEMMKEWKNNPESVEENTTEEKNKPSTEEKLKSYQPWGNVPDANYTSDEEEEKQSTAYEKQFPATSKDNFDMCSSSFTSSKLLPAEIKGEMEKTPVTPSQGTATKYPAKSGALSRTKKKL
PD-1 reverse act: reversal of PD-1 mediated T-cell inhibition. primary human CD4 T cells, PD-L1 beads, CellTiter-Glo 96 h. activation, % (no concentration beside the values). 29,000 tested, under 10 active. AID 2316; call rule not given here;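 note: 0% = median vehicle wells and 100% = positive control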
NOMO-1 viab: STK33 inhibitor candidate reducing NOMO-1 cell viability | inhibition, % (test concentration not listed) | AID 2330 | 7.5% of 37,000 active | NOMO-1 AML viability, CellTiter-Glo luminescence, 72 h; in the data active = inhibition above about 80%
Numbers without * were called inactive; ? = inconclusive; · = no result given; ! = repeats disagree.

SMILES | STK33 inh | PD-1 reverse act | NOMO-1 viab
CCOC(=O)c1c(NC(=O)CSc2nccc(C)n2)sc(C)c1C | -1.1 | -3.5 | 18.3
COc1ccc([N+](=O)[O-])cc1NC(=O)C(C)N(c1ccccc1)S(C)(=O)=O (stereo unspecified) | 2.6 | 0.6 | 3.4
O=C1NN=C(c2ccccc2)/C1=C1\OC(c2ccccc2)=CS1 | · | -0.3 | 138.8*
Cc1ccc(N(CC(N)=O)S(=O)(=O)c2ccc(Cl)cc2)cc1C | -5.9 | -4.2 | 30.0
C=C1C(=O)O[C@H]2CC(C)C3CC[C@@]4(C)O[C@@]34CC12 (stereo partly specified) | -1.8 | · | ·
O=c1c(Cl)c(NCCc2ccccc2)cnn1-c1ccccc1 | 0.0 | -1.7 | -6.3
C[C@H](CO)N1C[C@H](C)[C@H](CN(C)Cc2ccc(C(=O)O)cc2)Oc2ccc(NS(=O)(=O)c3ccc(F)cc3)cc2CC1=O | -0.5 | · | -3.6
O=C1c2ccccc2O[C@@H](c2ccc(Cl)cc2)[C@@H]1O | · | -3.4 | 113.7*
CC1(C)Cc2nc3sc4c(SCC(=O)Nc5ccc(Cl)cc5)ncnc4c3cc2CO1 | -0.4 | -1.0 | -15.6
COc1ccc(-n2c(SCC(=O)Nc3ccccc3OC)nc3sc4c(c3c2=O)CCCC4)cc1 | 5.7 | 0.7 | 3.9
Cc1cc(C)c2nc(-c3ccccn3)cc(C(=O)NCc3ccc(S(N)(=O)=O)cc3)c2c1 | 6.2 | · | 112.5*
Cc1ccc(NC(=O)CN(c2cc(Cl)c(Cl)cc2Cl)S(C)(=O)=O)cc1Cl | -4.1 | 0.0 | 84.5*
Cc1ccc(C2=NNC(=O)C(c3cn(CCC#N)c4ccccc34)C2)cc1 (stereo unspecified) | 6.3 | -2.3 | 20.8
COc1ccc(S(=O)(=O)Nc2ccc3c(c2)CC(=O)N([C@@H](C)CO)C[C@@H](C)[C@@H](CN(C)CC2CC2)O3)cc1 | 0.4 | 1.2 | 6.9
COc1ccc(CN(C)C[C@H]2Oc3c(NC(=O)Nc4ccc(C(F)(F)F)cc4)cccc3C(=O)N([C@H](C)CO)C[C@@H]2C)cc1 | · | -6.1 | 94.3*
Cc1cccc(N2C(=O)CC(SCC(=O)Nc3ccccc3)C2=O)c1 (stereo unspecified) | -0.9 | · | -18.6
COc1cccc(-c2cc(=O)c3cc(OC)ccc3o2)c1 | 7.1 | · | 59.3
C=C1C(=O)O[C@H]2[C@H]1[C@H](O)CC(=C)[C@@H]1CC(=O)C(C)[C@H]21 (stereo partly specified) | -0.3 | -7.2 | 117.6*
C[C@@H]1CN([C@H](C)CO)C(=O)c2cccc(NC(=O)Nc3cccc4ccccc34)c2O[C@H]1CN(C)C(=O)NC1CCCCC1 | 2.7 | -4.0 | ?
C[C@H](CO)N1C[C@H](C)[C@H](CN(C)S(=O)(=O)c2cccs2)Oc2ccc(NC(=O)Nc3ccc4c(c3)OCO4)cc2CC1=O | 2.4 | 0.6 | 86.5*
O=C(Nc1c(Cl)cc(Cl)cc1C(=O)NCc1ccco1)c1cccc([N+](=O)[O-])c1 | 2.5 | · | -5.8
C=C1C2(C)OC(=O)C34OC2C2=C(CO)C5(CCC2(C)C13C(=O)OC4C)C(O)CC(=O)OC5(C)C (stereo unspecified) | -3.8 | 1.3 | 13.7
COc1ccc(NC(=O)Nc2cccc3c2O[C@@H](CN(C)Cc2ccc(C(F)(F)F)cc2)[C@@H](C)CN([C@H](C)CO)C3=O)cc1 | · | -3.4 | 44.8
CCC(Sc1nnnn1-c1ccccc1)C(=O)Nc1ccccc1OC (stereo unspecified) | 1.7 | -0.5 | 34.1
C[C@@H]1CCCCO[C@H](CN(C)S(=O)(=O)c2ccc(Cl)cc2)[C@@H](C)CN([C@H](C)CO)C(=O)c2cc(NS(=O)(=O)c3ccc(Cl)cc3)ccc2O1 | 1.3 | · | 19.9
SMILES | STK33 inh | PD-1 reverse act | NOMO-1 viab
COc1ccccc1C(NC(C)=O)c1c(O)ccc2ccccc12 (stereo unspecified) | 3.1 | -4.0 | 4.9
C[C@H]1CN([C@@H](C)CO)C(=O)c2cccc(NC(=O)c3nc4ccccc4s3)c2O[C@@H]1CN(C)Cc1ccc2c(c1)OCO2 | · | · | 56.9
CS(=O)(=O)N(CC(=O)Nc1ccc(F)c(F)c1)c1ccccc1Cl | 0.1 | 0.7 | -19.6
O=C(CC1(O)C(=O)Nc2ccc(F)cc21)c1ccco1 (stereo unspecified) | -1.5 | 1.4 | 38.1
C[C@@H]1CN([C@H](C)CO)C(=O)c2cccc(NC(=O)Nc3cccc4ccccc34)c2O[C@@H]1CN(C)Cc1ccc(C(F)(F)F)cc1 | · | -1.2 | 97.6*
C[C@@H]1CN([C@@H](C)CO)C(=O)Cc2cc(NC(=O)Nc3ccc(C(F)(F)F)cc3)ccc2O[C@@H]1CN(C)S(=O)(=O)c1ccc(F)cc1 | -8.5 | -0.6 | 99.7*
CNC[C@H]1Oc2c(NC(=O)c3nc4ccccc4s3)cccc2C(=O)N([C@H](C)CO)C[C@@H]1C | · | 2.7 | 97.3*
